Compounds with a hit are over-represented: about 7.1% of the library has one in this group of screens.
ATXN viability: reduces viability in counter-screen for ATXN expression inhibitors; Potency, µM (doses to about 56.7 µM), hits mostly cytotoxic; S2 cells (HEK-293 line with an ATXN2-luciferase reporter) viability, CellTiter-Fluor protease fluorescence, 24 h; 400,000 compounds, 0.49% hits; further: potency means the concentration at half of the fitted maximal effect; nearly all actives have a fitted effect of over 40% in size
IL-1B inflam inh: inhibitors of inflammasome signaling (IL-1 beta secretion) | THP-1 LPS/ATP IL-1B secretion, AlphaLISA, 16 h; stronger effect = lower value | activity change, % at 57.5 µM | 360,000 compounds, 4.7% hits | AID 743279; in the data active means activity change below about -50%; inconclusive means mostly about -30% to -49%; further: on the % scale 0 is the no-effect control and ±100 the full control effect
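THP-1 cells pretreated 1 hr with compounds (up to 57.5 uM final), then stimulated with LPS (250 ng/mL final) plus ATP (1.25 mM final); secreted IL-1B measured by AlphaLISA after 16 hr, decreased signal indicating inhibition.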
SW480 rereplic: inducers of DNA re-replication in SW480 colon cancer cells; SW480 DNA re-replication, Hoechst DNA content imaging, 48 h; Potency, µM (doses to about 46.1 µM), for the others: at the highest dose re-replication activation, most hits filed as activators; 340,000 compounds, 1.8% hits; further: potency means the concentration at half of the fitted maximal effect; % of control where 0% means no effect; nearly all actives have a fitted effect of over 55% in size
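Image-based read-out: total Hoechst fluorescence of nuclei (405 nm excitation, 500-530 nm emission), with hits raising the fraction of high-intensity nuclei. SW480 colon cells incubated 48 hr with compounds at 37 C.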
ATXN2 expr inh: inhibitors of ATXN2 expression; HEK-293 ATXN2-luciferase reporter, luminescence, 24 h; Potency, µM (highest dose often 57 µM), for inactives: at the highest dose activity change, negative = inhibition, most hits filed as inhibitors; 360,000 compounds, 0.72% hits; AID 1745845; further: potency means the concentration at half of the fitted maximal effect; on the % scale 0 is the no-effect control and ±100 the full control effect; nearly all actives have a fitted effect of over 55% in size
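qHTS (up to 57 uM final) was run with 24 h compound exposure of reporter cells at 37 °C. Each well was multiplexed: SteadyGlo luminescence measured ATXN2-luciferase expression after a fluorogenic Gly-Phe-AFC viability readout (25 uM final).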
MCF10A rerep: DNA re-replication induction in MCF 10a cells. MCF 10A DNA re-replication, Hoechst nuclear intensity, 48 h. Potency, µM (top dose mostly 46.1 µM), without a hit: top-dose activity, positive = re-replication, most hits filed as activators. 350,000 compounds, 2.9% hits. AID 624296; further: potency means the concentration at half of the fitted maximal effect; % of control where 0% means no effect; nearly all actives have a fitted effect of over 50% in size
PINK1 expr mod: PINK1 expression modulation; PINK1 immunofluorescence, high-content cytometry, 24 h; Potency, µM (highest dose often 76.6 µM), inactives show at the top dose activation (PINK1 increase), actives largely listed as activators; 410,000 compounds, 0.2% hits; AID 624263; active means well fitted activation curve with a large enough effect; inconclusive means small, poorly fitted or top-dose-only effect; cell line not stated here; further: potency means the concentration at half of the fitted maximal effect; % of control where 0% means no effect; nearly all actives have a fitted effect of over 65% in size
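Compound titrations (5 concentrations, 24 h) on a stable cell line; DMSO and CCCP controls. Endpoint: fixed-cell PINK1 immunofluorescence with mitochondrial, cell and nuclear markers, scanned by microplate cytometer.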
Numbers without * were called inactive; i = inactive; ? = inconclusive; . = no result shown; ! = not confirmed by another sample; [ ] = remark or other dose. Unless noted, the call rests on the fitted dose curve; in most records, active means well fitted curve in the direction sought with a large enough effect; inconclusive means small, poorly fitted or top-dose-only effect, or another doubt; inactive means no such curve, though single readings can be large; an effect the other way counts as inactive or inconclusive.

SMILES | ATXN viability | IL-1B inflam inh | SW480 rereplic | ATXN2 expr inh | MCF10A rerep | PINK1 expr mod
Cc1ccc(-c2nnc3ccccc3c2C(=O)Nc2cccc(C(F)(F)F)c2)cc1 | . | . | . | . | . | 0%
CCc1nnc(NC(=O)c2ccc(S(=O)(=O)N3CCc4ccccc4C3)cc2)s1 | i | 14 | 0% | 2% | 1% | 15%
CCOc1ccc(CN2C(=O)c3ccccc3Sc3ccc(C(=O)OC)cc32)cc1 | . | . | . | . | . | 4%
CC(=O)Nc1cc(OC(C)=O)c2nonc2c1OC(C)=O | . | 5 | 2.9µM* | ? | ? | 0%[38.3 µM]
O=C1C(C=Nc2ccccc2)=C(O)c2ccccc21 | i | -14 | -6% | 48% | -3% | 1%
CCC(C)Nc1nc(Cl)nc(N(C#N)CN2C(=O)c3ccccc3S2(=O)=O)n1 (centres undefined) | i | -66* | ? | -7% | ? | 6%
Cn1c(=O)c(C#N)c(-c2ccc(F)cc2)c2cc(C(=O)c3cc(Cl)cc(Cl)c3O)cnc21 | i | 65 | 8% | ? | ? | 25µM*
O=C(NCC1CCCO1)C(=O)N/N=C/c1cc(Cl)ccc1O (centres undefined) | i | 175 | 15µM* | -17% | 7% | 4%
COc1cc(/C=N/NC(=O)c2ccc3nc[nH]c3c2)cc(OC)c1OC | ? | -67* | 12% | 7% | 0% | 4%
O=C(NCc1cccs1)c1ccc2c(c1)N(Cc1ccccc1Cl)C(=O)c1ccccc1S2 | i | . | . | -7% | . | 3%
CC(C)C(=O)N1CCN(c2ccc(NC(=O)c3ccc4c(c3)OCCO4)cc2Cl)CC1 | 18µM* | -97* | 6% | ? | 18µM* | -2%[38.3 µM]
CCN(CC)c1nc(C(N)=O)cc(-c2ccccc2)n1 | i | -73* | ? | 6% | ? | 1%
Nc1ccc(C(=O)OCC(O)CO)cc1 (centres undefined) | i | . | . | -1% | . | .
Cc1ccc(N=C2NC(=O)/C(=C/c3cccn3C)S2)cc1C | i | 20 | ? | 16% | 15µM* | ?
CCCCNc1nc(-c2ccccc2)c(C(=O)OCC)cc1C#N | i | 0 | ? | -8% | ? | 30%
Clc1cccc(Cl)c1Cn1cnc2c(NCc3ccco3)ncnc21 | i | 10 | 10µM* | -3% | 16µM* | 24%[38.3 µM]
CN1CCN(Cc2nc3ccccc3c(=O)n2Cc2nc(-c3cccc([N+](=O)[O-])c3)cs2)CC1 | i | -78* | -6% | -37%[11.3 µM] | 9% | 0%
COc1ccc(-c2cc(C(=O)N3CCN(C(c4ccccc4)c4ccccc4)CC3)no2)cc1 | i | -5 | 1% | 4% | ? | 2%[38.3 µM]
CCOC(=O)N1C(=O)[C@@](c2ccc(Cl)cc2)(C(C)C)N1C(=O)OCC | . | -113* | ? | ? | 21µM* | 1%
CCc1ccc(NC(=O)CSc2nc3cc(C(=O)OC)ccc3c(=O)n2Cc2ccco2)cc1 | i | -8 | 17% | 5% | -182%[0.0737 µM] | -2%
CCOc1ccc(S(=O)(=O)NCc2ccc3c(c2)CCN3C(=O)c2ccc(C)cc2)cc1 | . | . | . | . | . | 2%
Cc1cccc(OCC(O)Cn2c(=N)n(CCN3CCCCC3)c3ccccc32)c1 (centres undefined) | . | -51* | ? | ? | ? | -31%[38.3 µM]
Nc1nc(NCCCN2CCOCC2)nc(Nc2ccc(F)cc2)c1[N+](=O)[O-] | i | 16 | 8% | -26% | ? | -1%
Cc1[nH]n(-c2ccccc2)c(=O)c1/C=N/NC(=O)c1ccc(O)cc1O | ? | 61 | ? | . | 9% | 1%
COc1ccc(C(C(=O)NC2CCCCC2)N(C(=O)CCl)c2cccc(Cl)c2)cc1 (centres undefined) | 7.1µM* | -110* | ? | 6.3µM* | 21µM* | -4%
COc1ccc(CCC(=O)Nc2cccc(S(=O)(=O)N3CCCC3)c2)cc1OC | i | -12 | -7% | . | 0% | 2%
